Screening results deposited in PubChem by The Scripps Research Institute Molecular Screening Center.
ADAM17 inh = ADAM17 inhibitors, primary screen, biochemical, QFRET; Disintegrin and metalloproteinase domain-containing protein 17 (Homo sapiens), P78536; recombinant ADAM17, EDANS/DABCYL FRET peptide cleavage; inhibition, % at 6.95 µM; actives 0.83% (n = 370,000); AID 720648, 2013;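 active = inhibition above the mean of compounds lying between control limits plus 3 SD, set per campaign, cut at about 8.5% in these data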
PLC-beta3 inh = human PLC-beta3 inhibitors, primary screen, biochemical, fluorescence | Purified PLC-beta3, fluorogenic substrate | inhibition, % at 12.2 µM | 1-phosphatidylinositol 4,5-bisphosphate phosphodiesterase beta-3 (Homo sapiens), Q01970 | actives 0.18% (n = 370,000); in the data active = inhibition above about 11%
PLCg1 inh = PLC-gamma1 enzyme inhibitors, primary screen, biochemical, fluorescence, purified enzyme | 1-phosphatidylinositol 4,5-bisphosphate phosphodiesterase gamma-1 (Homo sapiens), P19174 | fluorogenic substrate | inhibition, % at 12.2 µM | actives 0.84% (n = 370,000) | AID 720700, 2013; in the data active = inhibition above about 9.5%
ADAM10 inh = human ADAM10 inhibitors, primary screen, biochemical, QFRET, HTS | Disintegrin and metalloproteinase domain-containing protein 10 (Homo sapiens), O14672 | recombinant ADAM10, EDANS/DABCYL FRET peptide cleavage, 3 h | inhibition, % at 7 µM | actives 0.62% (n = 370,000);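 active = inhibition above a per-campaign cutoff equal to the mean of compounds falling between control-based bounds plus 3 SD, cut at about 20% in these data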
Target sequence (O14672 214-748 limits assumed): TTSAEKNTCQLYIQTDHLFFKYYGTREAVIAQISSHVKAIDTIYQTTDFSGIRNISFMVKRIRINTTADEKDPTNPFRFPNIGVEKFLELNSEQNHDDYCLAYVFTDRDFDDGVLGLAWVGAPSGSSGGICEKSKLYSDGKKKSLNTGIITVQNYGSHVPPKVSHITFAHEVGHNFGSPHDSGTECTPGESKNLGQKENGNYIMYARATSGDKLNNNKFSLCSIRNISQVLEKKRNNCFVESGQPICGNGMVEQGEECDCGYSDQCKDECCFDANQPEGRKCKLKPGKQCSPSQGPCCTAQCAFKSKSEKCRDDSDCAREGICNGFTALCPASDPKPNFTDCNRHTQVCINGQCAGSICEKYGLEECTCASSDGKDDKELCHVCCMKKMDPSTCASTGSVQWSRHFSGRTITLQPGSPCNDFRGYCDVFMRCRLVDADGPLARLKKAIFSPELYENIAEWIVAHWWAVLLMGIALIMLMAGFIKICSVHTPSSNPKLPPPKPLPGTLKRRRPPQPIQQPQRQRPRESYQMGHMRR
proKLK7 act = proKLK7 zymogen activators, primary screen, biochemical, fluorescence intensity. Kallikrein-7 (Homo sapiens), P49862. purified proKLK7, EDANS-DABCYL substrate fluorescence; 100% is mature enzyme control, 0% vehicle. activation, % at 7 µM. actives 0.9% (n = 370,000);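 active = activation above the mean of all tested compounds plus 3 SD, computed per campaign excluding outliers beyond control limits, cut at about 13% in these data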
HGIII-sPLA2 inh = human group III sPLA2 inhibitors, primary screen, biochemical, QFRET, BODIPY PC-A2 liposome substrate; Group 3 secretory phospholipase A2 (Homo sapiens), Q9NZ20; QFRET BODIPY PC-A2 liposome hydrolysis, fluorescence; inhibition, % at 12.2 µM; actives 0.56% (n = 370,000);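 active = inhibition above mean plus 3 SD of compounds lying within the high and low control bounds, cut at about 19% in these data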
ADAM10 confirm = human ADAM10 inhibitors, confirmation, biochemical, QFRET, triplicate | shares compounds with ADAM10 inh | ADAM10 QFRET peptide cleavage, EDANS fluorescence | inhibition, % at 6.95 µM | actives 1% (n = 2,100);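 active = inhibition above about 20% chosen separately for each screening run, limit read from the data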
ADAM17 ctr = ADAM17 inhibitors, counter-screen for ADAM10 exosite inhibitor project, biochemical, QFRET, high throughput; inhibition, % at 6.95 µM; shares compounds with ADAM10 inh; AID 743214, 2013; actives 0.5% (n = 2,100); ADAM17 QFRET peptide cleavage, EDANS fluorescence;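 active = mean triplicate inhibition above the solvent-only control wells' mean plus 3 SD, cut at about 12% in these data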
ADAM10 ctr = ADAM10 inhibitors, counter-screen for ADAM17 exosite inhibitor project, biochemical, FRET, human ADAM10; shares compounds with ADAM17 inh; recombinant ADAM10, EDANS/DABCYL FRET peptide cleavage, 3 h; inhibition, % at 6.95 µM; actives 47% (n = 2,900); AID 743256, 2014;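 active = mean inhibition over the triplicate runs exceeds the activity threshold set in the earlier primary screen, cut at about 20% in these data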
ADAM17 confirm = ADAM17 inhibitors, hit retest, confirmation, biochemical, QFRET peptide cleavage; shares compounds with ADAM17 inh; recombinant ADAM17, EDANS/DABCYL QFRET peptide cleavage; inhibition, % at 6.95 µM; actives 65% (n = 2,900);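 active = mean inhibition across replicates above the hit cutoff set in the primary screen, cut at about 8.5% in these data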
Hits are given with their value; i = inactive; nt = no result shown. Most compounds without a hit are left out; they make up all but 3.4% or so of the library.

SMILES | ADAM17 inh | PLC-beta3 inh | PLCg1 inh | ADAM10 inh | proKLK7 act | HGIII-sPLA2 inh | ADAM10 confirm | ADAM17 ctr | ADAM10 ctr | ADAM17 confirm
CCn1cc([N+](=O)[O-])c(C(=O)N2N=C(c3cccc4ccccc34)CC2c2ccccc2O)n1 (stereo unspecified) | 9.3 | i | i | 23 | i | i | i | i | 29 | 17
C[C@H]1CN([C@@H](C)CO)C(=O)c2cccc(NS(=O)(=O)c3ccc(F)cc3)c2O[C@H]1CN(C)Cc1ccc(Cl)c(Cl)c1 | 9.2 | i | i | 20.2 | i | i | i | i | 27.6 | 15.2
CC1CCCCC1NC(=O)C(Cc1ccccc1)NS(=O)(=O)c1cccs1 (stereo unspecified) | i | i | i | i | i | i | nt | nt | nt | nt
C[C@@H](NC(=O)c1nc[nH]c1C(=O)NCc1ccc(CNC(=O)OC(C)(C)C)cc1)c1ccccc1 | 17.3 | i | i | 45.0 | i | i | i | i | 21.6 | 15.9
Cc1ccc(C(=O)Nn2cnnc2)cc1 | i | i | i | i | i | i | nt | nt | nt | nt
COc1ccc(-c2noc(CNC(=O)c3ccc4c(c3)OCO4)n2)cc1OC | i | i | i | i | i | i | nt | nt | nt | nt
Cc1ccc(OC(C)C(=O)Nc2ccc(C)c(S(=O)(=O)Nc3ccc(C)cc3C)c2)cc1 (stereo unspecified) | 12 | i | i | 24 | i | i | i | i | 28 | 15
CC(=O)c1ccccc1OC(=O)COc1ccc([N+](=O)[O-])cc1 | i | i | i | i | i | i | nt | nt | nt | nt
Cc1ccc(-n2c(Cc3cccs3)nnc2SCC(=O)Nc2ccc(OCc3ccccc3)cc2)cc1 | 12 | i | i | 21 | i | i | i | i | 22 | 15
Cc1cccc(NC(=S)NNC(=O)c2cccc([N+](=O)[O-])c2)c1 | i | i | i | 20.8 | i | i | i | i | nt | nt
O=C(c1cc(S(=O)(=O)N2CCOCC2)ccc1Cl)N1CCCCC1CO (stereo unspecified) | i | i | i | i | i | i | nt | nt | nt | nt
Clc1ccccc1Cn1nnc2c(N3CCCC3)ncnc21 | i | i | i | i | i | i | nt | nt | nt | nt
CS(=O)(=O)N(CC(=O)O)c1ccc(C23CC4CC(CC(C4)C2)C3)cc1 | i | i | i | i | i | i | nt | nt | nt | nt
CC(C)CC(=O)NC(=S)NNC(=O)c1ccc([N+](=O)[O-])cc1 | i | i | i | i | i | i | nt | nt | nt | nt
O=c1c2cc([N+](=O)[O-])ccc2nc2n1CCCC2 | i | i | i | i | i | i | nt | nt | nt | nt
Oc1ccc(C[C@@H](CN2CCC[C@@H]2CN2C(=S)NC[C@@H]2Cc2ccccc2)N2C[C@H](Cc3ccccc3)N(CCc3ccccc3)C2=S)cc1 | i | i | i | i | i | i | nt | nt | nt | nt
CC(C)C[C@H](NC(=O)c1[nH]cnc1C(=O)N[C@@H](C)C(=O)OCc1ccccc1)C(=O)OCc1ccccc1 | 11.5 | i | 11.4 | 25.4 | i | i | i | i | 40.1 | 20.8
CCOc1ccc(-c2[nH]ncc2Oc2ccccc2OC)c(O)c1 | 9.6 | i | i | 21 | i | i | i | i | 30 | 15
Cc1cccc(NC(=S)N/N=C/c2ccc([N+](=O)[O-])s2)c1 | 13.0 | i | i | 25.9 | i | i | i | i | 22.8 | 15.3
Cc1ccc(OC(C)C(=O)Nc2ccncc2)cc1 (stereo unspecified) | i | i | i | i | i | i | nt | nt | nt | nt
COc1ccc(/C=C/C(=O)c2ccoc2)cc1 | i | i | i | i | i | i | nt | nt | nt | nt
COCCNC(=O)CN(c1ccc(F)cc1)S(=O)(=O)c1ccc2c(c1)OCCO2 | i | i | i | i | i | i | nt | nt | nt | nt
CC12CC(NC(=O)N1c1cccc(C(=O)NCc3ccccn3)c1)c1ccccc1O2 (stereo unspecified) | i | i | i | i | i | i | nt | nt | nt | nt
O=C(c1ccc(N2CCOCC2)c([N+](=O)[O-])c1)N1CCCCC1 | i | i | i | i | i | i | nt | nt | nt | nt
COC(=O)[C@H](C)NC(=O)C(Cc1ccc2c(c1)OCO2)NC(C)=O (stereo partly specified) | i | i | i | i | i | i | nt | nt | nt | nt
SMILES | ADAM17 inh | PLC-beta3 inh | PLCg1 inh | ADAM10 inh | proKLK7 act | HGIII-sPLA2 inh | ADAM10 confirm | ADAM17 ctr | ADAM10 ctr | ADAM17 confirm
COC(=O)[C@@]12C[C@@H](CC(=O)NCCCCc3ccccc3)C(=O)N(Cc3ccc4c(c3)OCO4)C1=CCC(C)(C)C2 | 16.7 | i | i | 27.3 | i | i | i | i | 28.5 | 15.0
CCC(=O)Nc1cc(C(=O)OCC(=O)c2ccc(Cl)cc2Cl)ccc1C | i | i | i | i | i | i | nt | nt | nt | nt
CCOc1ccc(-c2ccc3nnc(SCC(=O)NCC4CCCO4)n3n2)cc1 (stereo unspecified) | i | i | i | i | i | i | nt | nt | nt | nt
Cc1ccc(-c2n[nH]c(=S)n2-c2ccccc2)cc1 | i | i | i | i | i | i | nt | nt | nt | nt
CCOC(=O)c1sc(NC(=O)CN2CCN(c3ccc(OC)cc3)CC2)nc1C | i | i | i | i | i | i | nt | nt | nt | nt
Cc1sc2nc(CSc3ccccc3)nc(N3CCC(C(N)=O)CC3)c2c1C | i | i | i | 20 | i | i | i | i | nt | nt
CC(C)C[C@H](NC(=O)c1nc[nH]c1C(=O)NCCCCCNC(=O)OC(C)(C)C)C(=O)OCc1ccccc1 | 14 | i | i | 29 | i | i | i | i | 42 | 21
N#CC1=C(N)NC(SCC(=O)c2ccc(Br)cc2)=C(C#N)C12CCCCC2 | 12.6 | i | i | 21.8 | i | i | i | i | 41.7 | 18.6
S=C(NCc1ccco1)N/N=C/c1ccncc1 | i | i | i | i | i | i | nt | nt | nt | nt
CN1CCN(C(=O)c2cccn(Cc3cccc(Cl)c3)c2=O)CC1 | i | i | i | i | i | i | nt | nt | nt | nt
Cc1ccsc1/C=N/Nc1ccc(F)cc1F | i | i | i | i | i | i | nt | nt | nt | nt
Cn1c(=O)oc2ccccc2c1=O | i | i | i | i | i | i | nt | nt | nt | nt
